PubChem BioAssay (NCI)
About 79,000 compounds went through this panel and 15% of them were active in at least one assay; those are over-represented in the sample as a whole. The source made the active and inactive calls. No stated cut-off is given here; in the data, active means growth inhibition above about 70%; inactive means the rest.

Legend:
[1] = NCI Yeast Anticancer Drug Screen. Data for the rad52 strain (AID 147);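 further: 0% = growth of vehicle-treated control cultures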; conditions: S. cerevisiae rad52 mutant growth inhibition, active compounds read high
Summary of the method: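 Vehicle-treated cultures served as the reference for growth inhibition of compound-exposed yeast bearing a DNA repair mutation.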

[2] = NCI Yeast Anticancer Drug Screen. Data for the wt1 strain (AID 149);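 further: 0% = growth of vehicle-treated wt1 cultures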; conditions: S. cerevisiae wt1 strain (SPY 50644) growth inhibition, active compounds read high
Summary of the method: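 Measured: growth of wt1 yeast under compound versus vehicle treatment, reported as inhibition.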

[3] = NCI Yeast Anticancer Drug Screen. Data for the rad50EPP+ strain (AID 151);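 further: 0% = growth of vehicle-treated control cultures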; conditions: S. cerevisiae rad50 mutant strain, active compounds read high
Summary of the method: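 In this screen, rad50EPP+ yeast were exposed to compounds. Growth inhibition was scored against vehicle-treated controls.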

[4] = NCI Yeast Anticancer Drug Screen. Data for the rad50 strain (AID 155);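 further: 0% = growth of vehicle-only cultures of the same strain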; conditions: S. cerevisiae rad50 strain growth inhibition, active compounds read high
Summary of the method: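 Growth of the mutant yeast was measured after compound exposure and referenced to vehicle-treated cultures.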

[5] = NCI Yeast Anticancer Drug Screen. Data for the mec2-1 strain (AID 157); conditions: S. cerevisiae mec2-1 strain, active compounds read high
Summary of the method: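 Vehicle-treated cultures served as reference for growth inhibition of compound-exposed mec2-1 yeast.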

[6] = NCI Yeast Anticancer Drug Screen. Data for the rad14 strain (AID 159);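 further: 0% = growth of vehicle-treated control cultures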; conditions: S. cerevisiae rad14 strain growth inhibition, active compounds read high
Summary of the method: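 Here, inhibition of yeast growth was measured after compound exposure, using a strain with a genetic defect in DNA damage repair and vehicle-treated cultures as the reference.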

[7] = NCI Yeast Anticancer Drug Screen. Data for the sgs1 mgt1 strain (AID 161);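 further: 0% = growth of cultures given vehicle only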; conditions: S. cerevisiae sgs1 mgt1 strain, active compounds read high
Summary of the method: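 Mutant yeast exposed to compound; growth scored against vehicle-only wells.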

[8] = NCI Yeast Anticancer Drug Screen. Data for the CLN2oe strain (AID 163);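 further: 0% = growth of vehicle-only control cultures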; conditions: S. cerevisiae CLN2oe strain, active compounds read high
Summary of the method: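 Inhibition relative to vehicle-treated yeast is reported. Cells: strain with genetic alteration in cell-cycle control, grown with compound.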

[9] = NCI Yeast Anticancer Drug Screen. Data for the cln2 rad14 strain (AID 165);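 further: 0% = growth equal to vehicle treated cultures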; conditions: S. cerevisiae cln2 rad14 strain, active compounds read high
Summary of the method: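 Each compound was tested on cln2 rad14 yeast. Inhibition of growth was calculated against vehicle-exposed controls.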

[10] = NCI Yeast Anticancer Drug Screen. Data for the bub3 strain (AID 167); conditions: S. cerevisiae bub3 mutant strain, active compounds read high
Summary of the method: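 Whole-cell yeast assay. The mutant strain was incubated with compounds, and growth inhibition was determined by comparison with vehicle-treated cells.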

[11] = NCI Yeast Anticancer Drug Screen. Data for the wt2 strain (AID 169);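 further: 0% = growth of vehicle-treated yeast cultures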; conditions: S. cerevisiae wt2 strain growth inhibition, active compounds read high
Summary of the method: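 Inhibition of yeast growth was determined after compound treatment, normalised to controls receiving only vehicle.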

[12] = NCI Yeast Anticancer Drug Screen. Data for the mlh1 strain (AID 171);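 further: 0% = growth of vehicle-treated control cultures of the same strain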; conditions: S. cerevisiae mlh1 strain growth inhibition, active compounds read high
Summary of the method: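 Vehicle-normalised growth inhibition of a repair- or checkpoint-altered yeast strain following compound treatment.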

[13] = NCI Yeast Anticancer Drug Screen. Data for the sgs1 strain (AID 173);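 further: 0% = growth of vehicle-only control cultures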; conditions: S. cerevisiae sgs1 mutant, active compounds read high
Summary of the method: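 Screen format: yeast with repair or checkpoint alterations, compound exposure, growth read relative to vehicle.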

[14] = NCI Yeast Anticancer Drug Screen. Data for the mlh1 rad18 strain (AID 175); conditions: S. cerevisiae mlh1 rad18 strain growth inhibition, active compounds read high
Summary of the method: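 Vehicle-treated cultures served as the reference for growth inhibition in a yeast strain carrying DNA damage repair alterations exposed to each compound.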

[15] = NCI Yeast Anticancer Drug Screen. Data for the rad18 strain (AID 177); conditions: S. cerevisiae rad18 mutant growth inhibition, active compounds read high
Summary of the method: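 Test articles were incubated with altered yeast defective in DNA damage repair. Results are given as inhibition of growth versus vehicle.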

[16] = at 5.0 µM (retest, dose inferred, filed as 0.5)
[17] = at 50.0 µM (retest, dose inferred, filed as 5.0)

Measured: growth inhibition

COc1ccc(/C=C(\NC(=O)c2ccccc2)C(=O)NN(C)c2ccnc3cc(Cl)ccc23)cc1OC
active: [3]; at 11.0 µM 78% | [3]; at 33.0 µM 90% | [3]; at 100.0 µM 78% | [4]; at 50.0 µM 86.5% | [7]; at 50.0 µM 73.1% | [10]; at 50.0 µM 90.2% | [14]; at 50.0 µM 87.1%
inactive: [1]; at 1.2 µM 3% | [1]; at 3.7 µM 1% | [1]; at 11.0 µM 12% | [1]; at 33.0 µM 5% | [1]; at 100.0 µM 27% | [2]; at 1.2 µM -41% | [2]; at 3.7 µM 0% | [2]; at 11.0 µM 3% | [2]; at 33.0 µM 11% | [2]; at 100.0 µM 15% | [3]; at 1.2 µM 4% | [3]; at 3.7 µM 20% | [4]; at 1.2 µM -1% | [4]; at 3.7 µM 7% | [4]; [16] 0% | [4]; at 11.0 µM 19% | [4]; at 33.0 µM 30% | [4]; [17] 30% | [4]; at 100.0 µM 36% | [5]; at 1.2 µM -2% | [5]; at 3.7 µM -3% | [5]; [16] -12% | [5]; at 11.0 µM 0% | [5]; at 33.0 µM 11% | [5]; [17] -14% | [5]; at 50.0 µM 28.6% | [5]; at 100.0 µM 10% | [6]; at 1.2 µM 2% | [6]; at 3.7 µM 5% | [6]; at 11.0 µM 8% | [6]; at 33.0 µM 8% | [6]; at 100.0 µM 6% | [7]; [16] -6% | [7]; [17] -6% | [8]; at 1.2 µM -2% | [8]; at 3.7 µM 6% | [8]; at 11.0 µM 38% | [8]; at 33.0 µM 48% | [8]; at 100.0 µM 58% | [9]; [16] 28% | [9]; [17] 5% | [9]; at 50.0 µM 55.4% | [10]; at 1.2 µM -4% | [10]; at 3.7 µM -4% | [10]; [16] 9% | [10]; at 11.0 µM 22% | [10]; at 33.0 µM 32% | [10]; [17] 49% | [10]; at 100.0 µM 50% | [11]; at 1.2 µM -1% | [11]; at 3.7 µM 4% | [11]; at 11.0 µM 31% | [11]; at 33.0 µM 36% | [11]; at 100.0 µM 27% | [12]; at 1.2 µM -2% | [12]; at 3.7 µM 1% | [12]; at 11.0 µM 6% | [12]; at 33.0 µM 15% | [12]; at 100.0 µM 25% | [13]; at 1.2 µM 0% | [13]; at 3.7 µM 3% | [13]; at 11.0 µM 7% | [13]; at 33.0 µM 21% | [13]; at 100.0 µM 31% | [14]; [16] 0% | [14]; [17] 1% | [15]; at 1.2 µM 2% | [15]; at 3.7 µM 5% | [15]; at 11.0 µM 11% | [15]; at 33.0 µM 41% | [15]; at 100.0 µM 50%

[N-]=[N+]=NC(c1ccccc1)(c1ccccc1)c1ccccc1
active: [1]; at 100.0 µM 94% | [2]; at 100.0 µM 88% | [4]; [16] 100% | [4]; [17] 98% | [4]; at 50.0 µM 85% | [4]; at 100.0 µM 92% | [5]; [16] 99% | [5]; [17] 98% | [5]; at 50.0 µM 80.8% | [5]; at 100.0 µM 95% | [6]; at 100.0 µM 94% | [7]; [17] 84% | [7]; at 50.0 µM 87.7% | [8]; at 100.0 µM 78% | [9]; [17] 89% | [9]; at 50.0 µM 80.5% | [10]; [17] 79% | [10]; at 50.0 µM 87.8% | [10]; at 100.0 µM 86% | [11]; at 100.0 µM 89% | [12]; at 100.0 µM 91% | [13]; at 100.0 µM 87% | [14]; [16] 100% | [14]; [17] 99% | [14]; at 50.0 µM 84.1% | [15]; at 100.0 µM 87%
inactive: [1]; at 1.2 µM 8% | [1]; at 3.7 µM 6% | [1]; at 11.0 µM 9% | [1]; at 33.0 µM 29% | [2]; at 1.2 µM 15% | [2]; at 3.7 µM 12% | [2]; at 11.0 µM -6% | [2]; at 33.0 µM 32% | [3]; at 1.2 µM 9% | [3]; at 3.7 µM 15% | [3]; at 11.0 µM 11% | [3]; at 33.0 µM 21% | [3]; at 100.0 µM 28% | [4]; at 1.2 µM 14% | [4]; at 3.7 µM 22% | [4]; at 11.0 µM 6% | [4]; at 33.0 µM 40% | [5]; at 1.2 µM 12% | [5]; at 3.7 µM 11% | [5]; at 11.0 µM 13% | [5]; at 33.0 µM 32% | [6]; at 1.2 µM -9% | [6]; at 3.7 µM 1% | [6]; at 11.0 µM -4% | [6]; at 33.0 µM 24% | [7]; [16] -4% | [8]; at 1.2 µM 29% | [8]; at 3.7 µM 23% | [8]; at 11.0 µM 20% | [8]; at 33.0 µM 26% | [9]; [16] 17% | [10]; at 1.2 µM 3% | [10]; at 3.7 µM -17% | [10]; [16] 12% | [10]; at 11.0 µM -16% | [10]; at 33.0 µM 27% | [11]; at 1.2 µM -14% | [11]; at 3.7 µM -9% | [11]; at 11.0 µM -11% | [11]; at 33.0 µM 16% | [12]; at 1.2 µM 6% | [12]; at 3.7 µM 10% | [12]; at 11.0 µM 13% | [12]; at 33.0 µM 42% | [13]; at 1.2 µM 0% | [13]; at 3.7 µM -15% | [13]; at 11.0 µM -8% | [13]; at 33.0 µM 66% | [15]; at 1.2 µM 10% | [15]; at 3.7 µM 6% | [15]; at 11.0 µM 14% | [15]; at 33.0 µM 37%
